An excerpt weighted towards active compounds, which were near 6.9% of everything screened.
MCF10A rerep: inducers of DNA re-replication in MCF 10A breast cells; Potency, µM (series often up to 46.1 µM), actives largely listed as activators; MCF 10A DNA re-replication, Hoechst nuclear intensity, 48 h; AID 624296; actives 2.9% (n = 350,000); further: nearly all actives have a fitted effect of over 50% in size
Vif-APOBEC3G blk: Vif-A3G binding inhibition. Q9HC16. HeLa A3G-eYFP + Vif (tagged APOBEC3G with the HIV-1 protein that degrades it), YFP fluorescence, overnight. Potency, µM (highest dose often 46.1 µM), hits mostly inhibitors. actives 0.076% (n = 410,000). AID 602310; further: nearly all actives have a fitted effect of over 60% in size
Target sequence (Q9HC16 whole entry, looked up): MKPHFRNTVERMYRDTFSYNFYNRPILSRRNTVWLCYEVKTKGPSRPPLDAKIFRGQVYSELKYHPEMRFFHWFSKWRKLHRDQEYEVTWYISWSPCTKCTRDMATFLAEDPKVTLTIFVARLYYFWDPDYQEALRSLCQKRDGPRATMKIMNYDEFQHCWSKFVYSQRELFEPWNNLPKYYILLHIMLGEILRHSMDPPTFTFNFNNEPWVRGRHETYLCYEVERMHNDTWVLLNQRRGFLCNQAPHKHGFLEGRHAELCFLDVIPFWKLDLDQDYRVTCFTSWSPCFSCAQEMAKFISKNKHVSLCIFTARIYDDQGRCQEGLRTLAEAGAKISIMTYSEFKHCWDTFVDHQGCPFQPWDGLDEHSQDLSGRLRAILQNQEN
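HeLa cells stably expressing Vif and C-terminally eYFP-tagged A3G, seeded overnight at 37 deg C, then exposed to compound by pintool overnight at 37 deg C. Rise in yellow fluorescence (Ex 488/Em 500-530, Acumen) marks blocked Vif-driven A3G degradation.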
Giardia killer: kills Giardia lamblia; Giardia lamblia trophozoite viability; activity change, % at 7.66 µM, hits read low; actives 0.15% (n = 340,000); AID 540267; in the data active means activity change below about -80%; inconclusive means between about -30% and that limit;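 further: parasites exposed to compound for two days anaerobically before the ATP read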
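Trophozoites 100 cells/well + cpd; 48 hrs, 37 deg C, anaerobic. ATPLite 1-Step added, 15-30 min RT, luminescence read (ATP-based viability).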
Vif-A3F inh: inhibitors of Vif-A3F interaction. HeLa A3F-eYFP + Vif (tagged APOBEC3F with the HIV-1 protein that degrades it), YFP fluorescence increase. Potency, µM (series often up to 46.1 µM). actives 0.2% (n = 390,000); further: nearly all actives have a fitted effect of over 65% in size
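Fluorescence increase (Ex 488/Em 500-530) after overnight compound treatment at 37 deg C flags inhibition of Vif-driven A3F-eYFP loss in stable HeLa A3F-eYFP/Vif cells seeded overnight beforehand.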
IL-1B inflam inh: blocks inflammasome-driven IL-1 beta release | THP-1 LPS/ATP IL-1B secretion, AlphaLISA, 16 h; stronger effect = lower value | activity change, % at 57.5 µM | actives 4.7% (n = 360,000) | AID 743279; in the data active means activity change below about -50%; inconclusive means mostly about -30% to -49%
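Secreted IL-1B measured by AlphaLISA bead assay after 16 h compound exposure of THP-1 cells; compounds (final up to 57.5 uM) added 1 h before LPS (250 ng/mL) and ATP (1.25 mM) stimulation; lower signal means less secretion.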
SW480 rerep: inducers of DNA re-replication in SW480 colon cancer cells | SW480 DNA re-replication, Hoechst DNA content imaging, 48 h | Potency, µM (top dose mostly 46.1 µM), actives largely listed as activators | actives 1.8% (n = 340,000) | AID 624297; further: nearly all actives have a fitted effect of over 55% in size
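Treated cells incubate 48 hr (37 C, 5% CO2), are stained 40 min with Hoechst, and nuclear fluorescence is enumerated; a rise in nuclei with high DNA signal marks re-replication.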
Hits are given with their value; – = inactive; ? = inconclusive; · = no result shown. Unless noted, the call rests on the fitted dose curve; in most records, active means well fitted curve in the direction sought with a large enough effect; inconclusive means small, poorly fitted or top-dose-only effect, or another doubt; inactive means no such curve, though single readings can be large; an effect the other way counts as inactive or inconclusive.

SMILES	MCF10A rerep	Vif-APOBEC3G blk	Giardia killer	Vif-A3F inh	IL-1B inflam inh	SW480 rerep
Cc1cccc(NNC(=S)Nc2c(C)cccc2C)c1	–	–	–	?	-102.0	–
O=C(CSc1nc(=O)n(Cc2ccncc2)c2c1CCC2)Nc1cccc(F)c1	·	–	·	–	·	·
COC(=O)[C@@]12C[C@@H](CC(=O)NCc3cccc4ccccc34)C(=O)N(Cc3ccc4c(c3)OCO4)C1=CCC(C)(C)C2	·	·	·	·	-87	·
O=c1c2cc([N+](=O)[O-])cc([N+](=O)[O-])c2[nH]n1-c1ccccc1	?	–	–	–	–	–
O=C(C1COc2ccccc2O1)N1CCN(c2nc3c(F)cccc3s2)CC1 (configuration not stated)	·	–	·	–	·	·
CC(=O)c1ccc(Nc2nc(N3CCOCC3)nc(N3CCOCC3)n2)cc1	–	–	–	–	-54	–
Cc1ccccc1C(=O)NCCN1CCOCC1	0.58µM	–	–	–	–	–
CCOc1ccc(CN2CCCC(CO)(Cc3ccc(F)cc3)C2)cc1 (configuration not stated)	–	–	–	–	?	–
CCOC(=O)c1c(C)[nH]c(-c2csc(C)n2)c1C	–	–	–	–	–	–
COc1ccc(N=C2NN=C(c3c(C)[nH]c4ccccc34)CS2)cc1	18µM	–	–	–	?	?
Cc1nc(NCc2ccco2)c2c(C)c(C)sc2n1	–	–	–	–	-77	?
O=C(Nc1ccc(C(=O)OC[C@@H]2CCCN3CCCC[C@H]23)cc1)c1cccc(Br)c1	23µM	–	–	–	–	–
O=C1N(Cc2cccc(Cl)c2)C[C@@H]2C[C@@H](c3cccc4ncccc34)N3CCC[C@@]123	–	–	–	–	-74.1	–
CSc1cccc(NC(=O)C2C3C=CC4(O3)C2C(=O)N(CCCN2CCOCC2)C4C(=O)NC2CCCCC2)c1 (configuration not stated)	–	–	–	–	–	–
O=c1c2ccccc2oc2ccc(NCCCN3CCOCC3)cc12	–	–	–	–	-53	–
CCC(=O)N1c2ccccc2CC1C(=O)NCCc1ccc(SC)cc1 (configuration not stated)	·	–	·	–	·	·
N#C/C(=C\c1cc(Br)c(O)c(Br)c1)c1nc2ccccc2c(=O)[nH]1	·	–	·	–	·	·
COc1ccc(OC2C(=O)N(Cc3ccc4c(c3)OCO4)C2c2cccs2)cc1 (configuration not stated)	?	–	–	–	-81	–
COc1ccc2c(c1)c1nnc(SC(C)C)nc1n2C	·	·	–	·	·	·
CCc1cccc(CC)c1NC(=O)C1SC(=Nc2ccccc2C)C(c2nc3ccccc3s2)=C1N (configuration not stated)	?	–	–	–	–	8.2µM
Cc1nsc2nc3c(F)c(F)c(F)c(F)c3cc12	–	–	–	–	-97	?
COc1ccc(C2CC(=O)N(CC(=O)Nc3ccc(C(F)(F)F)cc3)c3ccccc3S2)cc1 (configuration not stated)	·	–	·	–	·	·
CC(C)N=C(NS(=O)(=O)c1ccccc1)C(Cl)(Cl)Cl	5.8µM	?	–	–	-96	5.8µM
N#C/C(=C(/O)CCl)c1nc(-c2ccccc2)cs1	?	?	–	?	-57	?
CC(C)Oc1ccc(Cl)cc1Nc1nc(NCCO)nc(N2CCCC2)n1	23µM	–	–	–	·	?
SMILES	MCF10A rerep	Vif-APOBEC3G blk	Giardia killer	Vif-A3F inh	IL-1B inflam inh	SW480 rerep
Cc1ccc(/C=N/Nc2cc(C)nc(NCc3ccccc3)n2)cc1	?	–	–	–	-88	?
Cc1ccc(Cl)cc1N1CCN(C(=O)c2cnc(N3CCOCC3)c3ccccc23)CC1	·	–	·	–	·	·
Cc1ccc(NC(=O)CN2C(=O)CCn3nc(-c4cccn4C)cc32)cc1	·	–	·	–	·	·
O=C(CSc1ncnc2ccccc12)Nc1cccc(S(=O)(=O)N2CCOCC2)c1	–	–	–	–	?	–
CCCCC(=O)Nc1nnc(SCc2cc(=O)n3cc(C)ccc3n2)s1	·	–	·	–	·	·
c1ccc(CNCCC(Cc2ccccc2)c2ccco2)cc1 (configuration not stated)	–	–	–	?	-79.7	?
CCc1cccc(CC)c1NC(=O)CN(C)S(=O)(=O)c1ccc2c(c1)n(C)c(=O)c(=O)n2C	·	–	·	–	·	·
Cc1cccc(NC(=O)Nc2ccc3c(c2)N(C)C(=O)CS3)n1	–	–	–	?	-56	–
O=C(Nc1ccccc1)N(Cc1cccs1)c1ccc(Cl)cc1	·	–	·	–	·	·
CCC(C)NC(=O)c1sc2nc(C)c(C(=O)Nc3ccc(C)cc3C)c(-c3ccccc3Cl)c2c1N (configuration not stated)	·	–	·	–	·	·
Cc1cc(C)cc(Nc2cc(C(=O)NCc3ccccc3)c3ccccc3n2)c1	·	–	·	–	·	·
COc1ccc2nc(SCC(=O)Nc3ccc4sc(C)nc4c3)c(C#N)cc2c1	?	–	–	22µM	–	–
COc1cccc2sc3ccc(NCc4ccc5c(c4)OCO5)cc3c(=O)c12	–	–	–	?	–	–
CC(C)c1c(C#N)c(N)nc(SCC(=O)c2cc3ccccc3oc2=O)c1C#N	15µM	–	–	–	–	?
COc1ccc(N2CCN(Cc3nc4c(c(=O)n(C)c(=O)n4C)n3C(C)C)CC2)cc1	·	–	·	–	·	·
COc1ccc2c(Sc3ccccc3)c(C(=O)NCc3cc(Br)ccc3OC)[nH]c2c1	·	–	·	–	·	·
CC(=O)O[C@H]1C(=O)[C@@]2(C)[C@H]([C@H](OC(=O)c3ccccc3)[C@]3(O)C[C@H](OC(=O)[C@H](O)[C@@H](NC(=O)c4ccccc4)c4ccccc4)C(C)=C1C3(C)C)[C@]1(OC(C)=O)CO[C@@H]1C[C@@H]2O	?	–	–	–	–	2.59µM
O=Cc1cccc(C=O)c1	·	–	·	·	·	·
COc1cccc2sc3cc(NCCCN4CCOCC4)ccc3c(=O)c12	18µM	–	–	–	-60	–
Cc1cc(N/N=C/c2ccc(N(C)C)cc2)nc(NCc2ccccc2)n1	8.2µM	–	–	–	-61	21µM
O=C(CCc1ccccc1)NC(=S)Nc1cccc(Br)c1	16.4µM	?	–	?	–	–
COc1ccc(/C=C/c2c([N+](=O)[O-])c(=O)n(C)c(=O)n2C)cc1OC	–	–	–	–	–	–
O=C1C(=O)N(CNc2ccccn2)c2ccccc21	7.31µM	–	–	–	–	11.6µM
COc1cccc2cc(C(=O)C3=C(O)C(=O)N(CCN(C)C)C3c3ccc(F)cc3)oc12 (configuration not stated)	5.8µM	–	–	–	–	8.2µM
Cc1cc(C)c(C)c(OCCOCCN2CCN(C)CC2)c1	21µM	–	–	–	–	–
O=C(NC(=S)NCc1ccccc1)c1ccccc1F	–	–	–	–	–	–
CCc1ccc(NC(=O)CSc2nccn2C2CCCC2)cc1	·	–	·	–	·	·

Screening data: PubChem BioAssay, National Center for Advancing Translational Sciences (NCATS)
